PubChem BioAssay (NCATS)
Inconclusive results are not listed. A number with no mark means an inactive call. The source made the active and inactive calls. The call rests on the fitted dose curve; in most records, active means well fitted inhibition curve with a large enough effect; inconclusive means small, poorly fitted or top-dose-only effect; inactive means flat fitted curve, though single readings scatter.

Target: Calcium and integrin-binding protein 1 (Homo sapiens) (UniProt Q99828)
Test: Primary qHTS for Identification of Calcium Integrin Binding Protein 1 (CIB1) Competitor (AID 1508620);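 further: GST tagged CIB1 binding a fluorescein labelled alphaIIb integrin peptide tracer; top concentration of the series differs between compounds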
Conditions: CIB1-GST / FITC-alphaIIb peptide fluorescence polarization; series mostly up to 114 µM; activity change, negative = inhibition: at the top concentration
Summary of the method: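 CIB1-GST (1 uM final) and compound incubated 15 min at room temperature before adding FITC-alphaIIb peptide tracer (100 nM final). Competition for binding read by fluorescence polarization (ex 480, em 540) after another 15 min at room temperature.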
On the % scale 0 is the no-effect control and ±100 the full control effect.

Calcium and integrin-binding protein 1 (Homo sapiens), sequence (Q99828 whole entry, looked up): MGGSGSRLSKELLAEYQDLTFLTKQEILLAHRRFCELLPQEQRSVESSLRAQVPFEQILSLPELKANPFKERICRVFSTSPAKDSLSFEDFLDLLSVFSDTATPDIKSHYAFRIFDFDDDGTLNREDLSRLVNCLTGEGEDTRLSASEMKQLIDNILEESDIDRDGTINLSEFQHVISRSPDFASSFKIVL

In order of falling “activity change, negative = inhibition” value:
1. NC(=O)C1CCN(c2nc(-c3ccc([N+](=O)[O-])cc3)cs2)CC1  9.56%
2. COc1cccc(C2c3c(ncn(-c4ccccc4-c4ccccc4)c3=N)Oc3ccc4ccccc4c32)c1 (stereo not given)  9.35%
3. CC(=O)Nc1sc2c(c1-c1ccc3[nH]ccc3c1)CCNC2  7.34%
4. Cc1ccc2nc3sc(C(=O)Nc4ccc(F)cc4)cc3cc2c1  6.16%
5. O=S(=O)(Nc1cnc2ccccc2c1)c1ccc(NCc2ccc(Br)cc2O)cc1  5.68%
6. CN(C)c1cccc(-c2ncnc(N3CCC(C(N)=O)CC3)n2)c1  5.23%
7. CN1CCCC1CCNc1ncnc2ccc(-c3ccc4c(c3)OCO4)cc12 (stereo not given)  4.66%
8. Cc1c(P(=S)(c2ccccc2)c2ccccc2)c2ccccc2n1C(=O)NCc1ccc(F)cc1  3.69%
9. COc1ccc(C2=Nn3c(nnc3-c3ccc(OC)c(OC)c3)SC2)c(OC)c1  3.63%
10. O=C(Nc1ncc(Cc2ccc(C(F)(F)F)cc2)s1)c1ccc(-c2ccccc2[N+](=O)[O-])o1  3.62%
11. Cc1cc(-c2ccccc2)nc2c(C(=O)Nc3ccc(Cl)c(Cl)c3)cnn12  3.33%
12. COc1ccc(O)c(-c2nc3ccccc3c(=O)n2Cc2ccccc2)c1  2.78%
13. Oc1ccc(COc2cccc3ccccc23)c2cccnc12  2.17%
14. O=C(c1ccccc1)N(C(=O)c1ccccc1)c1ncnc2c1C(c1ccccc1)c1c(ccc3ccccc13)O2 (stereo not given)  1.59%
15. Cc1ccnc(NC(=S)N2CCC(Nc3cccc(C(F)(F)F)c3)CC2)c1  1.47%
16. O=C(O)c1ccc2c(c1)C(=O)N([C@H](Cc1cccc3ccccc13)C(=O)O)C2=O  0.912%
17. O=S(=O)(c1ccc2c(c1)OCCO2)N1CCN(S(=O)(=O)c2ccco2)CC1  0.0515%
18. COc1cc(F)c(S(=O)(=O)N2CCN(S(=O)(=O)c3cccs3)CC2)c(F)c1  -0.892%
19. Cc1cccc(CNc2ccnc(-c3ccc(F)cc3F)n2)c1  -1.52%
20. CC(=O)Nc1cccc(OCc2cccc(C3Nc4ccccc4C(=O)N3Cc3ccco3)c2)c1 (stereo not given)  -2.25%
21. NC(=O)C1CCN(c2nc(-c3ccc4ccccc4c3)cs2)CC1  -3.42%
22. CC(C)(C)OC(=O)NCc1nnc(C(C(=O)OCc2ccccc2)c2ccccc2)s1 (stereo not given)  -3.79%
23. O=C(OCC#CCSc1nnc(-c2cccc3ccccc23)o1)c1sccc1Cl  -4.7%
24. Cc1nc(-c2ccccc2)oc1-c1ccc2ncnc(NCc3ncc[nH]3)c2c1  -6.5%
25. O=C(Nc1ncc([S+](=O)([O-])N2CCOCC2)s1)c1cccc(Br)c1  -7.16%
26. Cc1ccc(-c2nn(CC(=O)N(C)C(C)c3ccco3)c(=O)cc2C)cc1 (stereo not given)  -8%
27. CN(C)c1cccc(-c2cnc(N3CCC(C(N)=O)CC3)s2)c1  -8.56%
28. Cc1cc(N[S+](=O)([O-])c2ccc(NC(=O)Cc3ccc4c(c3)CCO4)cc2)no1  -9.3%
29. O=S(=O)(NCCNc1nc(-c2ccco2)nc2ccccc12)c1ccccc1  -9.7%
30. Cc1ccsc1CN(C)c1ncnc2ccc(-c3ccoc3C)cc12  -12.8%
31. CC(=O)NC(c1cc(Cl)c2cccnc2c1O)C(C)C (stereo not given)  -13%
32. COc1cccc(C2=Nn3c(nnc3-c3ccccc3C)SC2)c1  -13.2%
33. O=C(NCc1ccccc1)C1CCN(c2nc(-c3ccc(Br)cc3)cs2)CC1  -13.4%
34. O=C(c1ccccc1O)N(Cc1ccco1)Cc1cccs1  -14.7%
35. Cc1csc(CNc2ncnc3ccc(-c4ccc(C(=O)O)o4)cc23)n1  -17.5%
36. Cc1ccc(-c2nc(NCC(=O)Nc3cccc(C(=O)O)c3)c3ccccc3n2)cc1  -18.7%
37. CN(C)CCCNC(=O)c1ccc(-c2cnc3c(O)cccc3c2)cc1  -18.9%
38. CC(=O)NC(c1ccco1)c1cc(Br)c2cccnc2c1O (stereo not given)  -20.8%

For `Cc1ccnc(NC(=S)N2CCN(c3ccccc3C(F)(F)F)CC2)c1`, the Potency was “inactive”.
`Cc1cc(C)n2ncc(C(=O)NC3CCC(C(C)(C)C)CC3)c2n1` (stereo not given) was tested, and the Potency was “inactive”.
